Where a name gives a salt, the structure may show the parent alone.
How the values were obtained:
Assay in all cases: cell proliferation relative to vehicle (% of vehicle); higher = less growth inhibition
Conditions in all cases: 72 h
[1] = tested on: U2932 TK216-resistant clone 2
Procedure, shortened: (§1)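 Parental U2932 cells (ABC-DLBCL) and two clones made resistant to an ETS-targeting agent by almost a year of repeated exposure were treated for 72 h with 348 targeted inhibitors at 500 nM or 50 nM. MTT was then applied for 4 h, the reaction was stopped with 25% SDS, and absorbance was measured on a Cytation 3. Values express proliferation as percent of proliferating cells compared with DMSO vehicle.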

[2] = tested on: U2932 TK216-resistant clone 3
Procedure, shortened: as §1

[3] = tested on: U2932 parental
Procedure, shortened: as §1

Row | SMILES | cell proliferation ([1]; 50 nM) | cell proliferation ([1]; 500 nM) | cell proliferation ([2]; 50 nM) | cell proliferation ([2]; 500 nM) | cell proliferation ([3]; 50 nM) | cell proliferation ([3]; 500 nM)
1 | O=C1NC(=O)C(c2ccccc2[N+](=O)[O-])=C1Nc1ccc(O)c(Cl)c1 | 111 | 113 | 110 | 105 | 108 | 101
2 | O=C(O)CCNc1cc(N2CCc3ccccc3CC2)nc(-c2ccccn2)n1 | 103 | 100 | 105 | 102 | 99.3 | 99.8
3 | CN(c1ncccc1CNc1nc(Nc2ccc3c(c2)CC(=O)N3)ncc1C(F)(F)F)S(C)(=O)=O | 95.6 | 91.2 | 99.2 | 95.2 | 96.9 | 87.2
4 | Nc1ccn([C@@H]2O[C@H](CO)[C@@H](O)[C@@H]2O)c(=O)n1 [Cytarabine] | 93.7 | 24 | 93.6 | 65.8 | 88.9 | 36
5 | C[C@@H](O[C@H]1OCCN(Cc2n[nH]c(=O)[nH]2)[C@H]1c1ccc(F)cc1)c1cc(C(F)(F)F)cc(C(F)(F)F)c1 [Aprepitant] | 109 | 106 | 101 | 97.4 | 108 | 98.5
6 | Cn1nnc2c(C(N)=O)ncn2c1=O [Temozolomide] | 110 | 110 | 107 | 100 | 98.8 | 96.5
7 | Nc1ccn([C@@H]2O[C@H](CO)[C@@H](O)C2(F)F)c(=O)n1 [Gemcitabine] | 15.3 | 14.9 | 20.1 | 19.1 | 12.5 | 14.6
8 | C[C@@H]1CC(=O)c2c(ccc3c2C(=O)c2cccc(O)c2C3=O)C1 | 102 | 98.5 | 104 | 92.5 | 87.5 | 97
9 | Nc1nc(F)nc2c1ncn2[C@@H]1O[C@H](CO)[C@@H](O)[C@@H]1O [Fludarabine] | 107 | 97.8 | 103 | 96.4 | 103 | 97.3
10 | CN(C)C(=N)NC(=N)N [Metformin HCl] | 110 | 102 | 113 | 108 | 99.9 | 98.9
11 | O=C(NOCC1CC1)c1ccc(F)c(F)c1Nc1ccc(I)cc1Cl | 102 | 90.6 | 98.5 | 90.8 | 96.2 | 95.7
12 | COc1ccc(-c2ccc3c(N4CCOC[C@@H]4C)nc(N4CCOC[C@@H]4C)nc3n2)cc1CO | 72.7 | 34.8 | 75.1 | 40.2 | 63.8 | 35.1
13 | CC1(C)CNc2cc(NC(=O)c3cccnc3NCc3ccncc3)ccc21 [Motesanib Diphosphate (AMG-706)] | 103 | 97.7 | 104 | 87.8 | 97.4 | 93.9
14 | COc1cc(OCc2cccc(-c3ccccc3)c2C)cc(OC)c1CN1CCCC[C@H]1C(=O)O [PD-1/PD-L1 inhibitor 1] | 103 | 99.6 | 96.8 | 104 | 101 | 95.3
15 | Cc1nc(Nc2ncc(C(=O)Nc3c(C)cccc3Cl)s2)cc(N2CCN(CCO)CC2)n1 [Dasatinib] | 74.2 | 63.7 | 66.1 | 52.4 | 75 | 60.9
16 | CC(=O)Nc1ccc(NC(=S)NC(=O)c2ccc(C(C)(C)C)cc2)cc1 [Tenovin-1] | 105 | 95.1 | 107 | 102 | 102 | 98.7
17 | O=C1CCC(N2C(=O)c3ccccc3C2=O)C(=O)N1 (stereo not drawn) [Thalidomide] | 105 | 106 | 104 | 101 | 103 | 101
18 | Nc1nc(Nc2ccc(S(N)(=O)=O)cc2)nn1C(=O)c1c(F)cccc1F | 103 | 85.3 | 102 | 78.1 | 98.8 | 87.7
19 | COC(=O)Nc1ccc(-c2nc(N3CCOCC3)c3cnn(C4CCN(C(=O)OC)CC4)c3n2)cc1 | 107 | 55.1 | 101 | 56.4 | 101 | 46.9
20 | O=C(c1ccc(/C=C/c2n[nH]c3ccccc23)cc1)N1CCNCC1 | 109 | 91 | 104 | 82.4 | 95 | 72.2
21 | O=C(/C=C/c1ccc(CN(CCO)CCc2c[nH]c3ccccc23)cc1)NO [LAQ824 (Dacinostat)] | 41.2 | 5.42 | 48.6 | 12.4 | 33.6 | 0.789
22 | CNC(=O)c1ccccc1Sc1ccc2c(/C=C/c3ccccn3)n[nH]c2c1 [Axitinib] | 110 | 92.8 | 102 | 92.8 | 95.6 | 87.4
23 | CNC(=O)c1cccc(-c2ccc3c(N4CCOC[C@@H]4C)nc(N4CCOC[C@@H]4C)nc3n2)c1 | 102 | 52.9 | 93.8 | 55.6 | 91.7 | 46.4
24 | O=C(c1cc(Cc2n[nH]c(=O)c3ccccc23)ccc1F)N1CCN(C(=O)C2CC2)CC1 | 103 | 99.3 | 103 | 103 | 99.6 | 94.9

Row | SMILES | cell proliferation ([1]; 50 nM) | cell proliferation ([1]; 500 nM) | cell proliferation ([2]; 50 nM) | cell proliferation ([2]; 500 nM) | cell proliferation ([3]; 50 nM) | cell proliferation ([3]; 500 nM)
25 | Oc1cc(O)cc(/C=C/c2ccc(O)c(O)c2)c1 [Piceatannol] | 97.8 | 99.7 | 97.6 | 100 | 98.7 | 94
26 | C=CCn1c(=O)c2cnc(Nc3ccc(N4CCN(C)CC4)cc3)nc2n1-c1cccc(C(C)(C)O)n1 | 89.6 | 20.5 | 99.7 | 38.7 | 94.7 | 33.1
27 | CNC(=O)c1cc(Oc2ccc(NC(=O)Nc3ccc(Cl)c(C(F)(F)F)c3)cc2)ccn1 [Sorafenib] | 114 | 107 | 105 | 122 | 101 | 112
28 | Cn1cc(CNCC2CCN(c3ncc(C(=O)NO)cn3)CC2)c2ccccc21 | 8.61 | 5.78 | 11.4 | 10.2 | 4.68 | 0.113
29 | Oc1cccc(-c2nc(N3CCOCC3)c3oc4ncccc4c3n2)c1 | 97.4 | 45.4 | 94.2 | 46.3 | 92.1 | 48
30 | Nc1nc(F)nc2c1ncn2[C@@H]1O[C@H](COP(=O)(O)O)[C@@H](O)[C@@H]1O [Fludarabine Phosphate] | 98.2 | 110 | 103 | 104 | 102 | 93.7
31 | CCc1cncnc1N1CCN(Cc2nc3ccc(C(F)(F)F)cc3[nH]2)CC1 | 100 | 101 | 96 | 100 | 88.9 | 92
32 | O=C(O)C1(C(=O)O)CCC1.[NH2-].[NH2-].[Pt+2] [Carboplatin] | 99.7 | 104 | 90.2 | 99.1 | 104 | 95.3
33 | C=CCc1ccc(O)c(-c2ccc(O)c(CC=C)c2)c1 [Honokiol] | 108 | 111 | 104 | 102 | 100 | 106
34 | COC(=O)c1ccc2c(c1)NC(=O)/C2=C(\Nc1ccc(N(C)C(=O)CN2CCN(C)CC2)cc1)c1ccccc1 [Nintedanib (BIBF 1120)] | 105 | 94.8 | 93.4 | 81.7 | 102 | 96.6
35 | COc1ccc(C2=N[C@@H](c3ccc(Cl)cc3)[C@@H](c3ccc(Cl)cc3)N2C(=O)N2CCNC(=O)C2)c(OC(C)C)c1 [Nutlin-3a] | 110 | 102 | 99.8 | 99.2 | 104 | 104
36 | CC(=O)O[C@H]1C(=O)[C@@]2(C)[C@H]([C@H](OC(=O)c3ccccc3)[C@]3(O)C[C@H](OC(=O)[C@H](O)[C@@H](NC(=O)c4ccccc4)c4ccccc4)C(C)=C1C3(C)C)[C@]1(OC(C)=O)CO[C@@H]1C[C@@H]2O [Paclitaxel] | 11.2 | 14.3 | 6.88 | 4.73 | 11.2 | 9.85
37 | COc1ccc(C(=O)C2CCN(CC(=O)N(Cc3nc4c(c(=O)[nH]3)COCC4)CC3CC3)CC2)cc1 | 99.7 | 95.3 | 92.2 | 93.6 | 97.7 | 97.5
38 | COCC[n+]1c2c(n(Cc3cnccn3)c1C)C(=O)c1ccccc1C2=O [YM155 (Sepantronium Bromide)] | -0.426 | -1.48 | -1.12 | -4.35 | 0.598 | -3.81
39 | CCCCC(C=O)NC(=O)C(CC(C)C)NC(=O)C(CC(C)C)NC(C)=O (stereo not drawn) | 107 | 12.7 | 106 | 24.2 | 103 | 39.6
40 | FC(F)c1nc2ccccc2n1-c1nc(N2CCOCC2)nc(N2CCOCC2)n1 | 95.8 | 42.5 | 93.6 | 46 | 89.9 | 46.8
41 | O=c1oc2c(O)c(O)cc3c(=O)oc4c(O)c(O)cc1c4c23 [Ellagic acid] | 99 | 110 | 106 | 107 | 101 | 100
42 | CCN(CC)CCNC(=O)c1c(C)[nH]c(/C=C2\C(=O)Nc3ccc(F)cc32)c1C [Sunitinib Malate] | 107 | 94.6 | 99.4 | 92.6 | 101 | 104
43 | C[C@@H]1C[C@H]2[C@@H]3CCC4=CC(=O)C=C[C@]4(C)[C@@]3(F)[C@@H](O)C[C@]2(C)[C@@]1(O)C(=O)CO [Dexamethasone (DHAP)] | 76.1 | 79 | 80.9 | 71.2 | 77.4 | 74.2
44 | Cc1[nH]nc2ccc(-c3cncc(OC[C@@H](N)Cc4ccccc4)c3)cc12 | 95.6 | 41.7 | 99.4 | 40.6 | 93.5 | 31.7
45 | N#CC[C@H](C1CCCC1)n1cc(-c2ncnc3[nH]ccc23)cn1 | 100 | 95.4 | 103 | 108 | 96.7 | 96.5
46 | CO[C@H]1C[C@@H]2CC[C@@H](C)[C@@](O)(O2)C(=O)C(=O)N2CCCC[C@H]2C(=O)O[C@H]([C@H](C)C[C@@H]2CC[C@@H](OP(C)(C)=O)[C@H](OC)C2)CC(=O)[C@H](C)/C=C(\C)[C@@H](O)[C@@H](OC)C(=O)[C@H](C)C[C@H](C)/C=C/C=C/C=C/1C [Ridaforolimus (Deforolimus, MK-8669)] | 67.9 | 64.3 | 62.2 | 58.5 | 56.4 | 57.2
47 | Oc1ccc(-c2nc(-c3ccc(F)cc3)c(-c3ccncc3)[nH]2)cc1 | 109 | 105 | 96.2 | 98.7 | 102 | 99.2
48 | CCCCCCCCCCCC1=C(O)C(=O)C=C(O)C1=O [Embelin] | 90.5 | 98.8 | 103 | 103 | 100 | 89.7

Source: the supplement of paper PMC13172266
